Laboratory results as given in PubChem BioAssay (Tox21).
Where “and” joins values, the source holds several entries; their conditions need not be identical. Equal entries are not always repeated. Results filed as inconclusive are left out. A structure can be active in one record and inactive in another. Calls of active or inactive are those of the source. Unless noted, calls come from the whole dose curve; as a rule, active = well fitted curve in the direction sought with a large enough effect in the repeat runs; inconclusive = weak or mixed curves; inactive = no such curve, though single readings can be large; an effect the other way counts as inactive or inconclusive.

Key:
[1] = qHTS assay to identify small molecule agonists of the hypoxia (HIF-1) signaling pathway - cell viability counter screen (AID 1224844; calls by dose curve; note: nearly all actives have a fitted effect of over 50% in size; note: potency is the fitted concentration of half-maximal effect); settings: HRE-bla ME-180 viability, CellTiter-Glo luminescence, 17 h; series mostly up to 76.8 µM
Outline: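 Cells (HRE-bla ME-180, 2,000 per well) sat 5 hrs at 37C, got compound for 17 hrs, were read for CCF4-AM FRET, and were finally lysed with CellTiter-Glo for a 30 min room-temperature luminescence read.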

[2] = qHTS assay to identify small molecule agonists of H2AX (AID 1224845; active = well fitted activation curve with a large enough effect in the signal ratio in the repeat runs, not every such curve was filed as active; the % refers to the signal ratio; note: potency is the fitted concentration of half-maximal effect); settings: CHO-K1 phospho-H2AX Ser139 HTRF, 3 h; series mostly up to 154 µM
Outline: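 Wild-type CHO-K1 cells, plated overnight, exposed 3hr at 37C to 15 concentrations (0.76% DMSO final). Lysed, then HTRF anti-pH2AX (S139) cryptate and anti-H2AX-d2 antibodies, 24 hr room temperature; 665/620 nm emission read.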

[3] = qHTS assay to identify small molecule agonists of H2AX - cell viability counter screen (AID 1224847; calls by dose curve; note: nearly all actives have a fitted effect of over 30% in size; note: potency is the fitted concentration of half-maximal effect); settings: CHO-K1 viability, CellTiter-Glo luminescence, 3 h; series mostly up to 154 µM
Outline: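 We seed wild-type CHO-K1 cells overnight, treat them for 3 hr at 37C with compounds in 15-concentration series, and quantify remaining viability by CellTiter-Glo luminescence.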

[4] = qHTS assay to identify small molecule antagonists of the estrogen related receptor (ERR) signaling pathway from Tox21 library (AID 1224848); settings: ERR reporter cell line, luciferase antagonist mode, 18 h; series mostly up to 92.4 µM; note: nearly all actives have a fitted effect of over 50% in size; note: potency is the fitted concentration of half-maximal effect
Outline: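 ERR reporter cell line (from NTP) seeded 2,000 cells/well, rested 6 h at 37 C/5% CO2, then pin-dosed with compounds in DMSO. After 18 h at 37 C, ONE-Glo added; luminescence read after 30 min at room temperature.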

[5] = qHTS RealTime-Glo MT Cell Viability Assay in HepG2 cells - 24 hour (AID 1224867); settings: RealTime-Glo luminescence; series mostly up to 76.8 µM; note: nearly all actives have a fitted effect of over 50% in size; note: potency is the fitted concentration of half-maximal effect
Outline: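 qHTS, HepG2, 600 cells/well, RealTime-Glo (NanoLuc + prosubstrate) added with cells; 5 h preincubation; DMSO compound addition; 37 C; luminescence at 0/8/16/24/32/40 h.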

[6] = qHTS RealTime-Glo MT Cell Viability Assay in HEK293 cells - 32 hour (AID 1224868); settings: RealTime-Glo luminescence; series mostly up to 76.8 µM; note: nearly all actives have a fitted effect of over 50% in size; note: potency is the fitted concentration of half-maximal effect
Outline: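 Assay medium contained NanoLuc luciferase plus cell-permeant prosubstrate, added with HEK293 cells at 600 cells/well. After 5 h at 37 C/5% CO2 compounds were added; plates stayed at 37 C for 40 h with serial luminescence reads.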

[7] = A CellTox Green Cytotoxicity Assay to monitor cytotoxicity in HEK293 cells - 0 hour (AID 1224869); settings: CellTox Green fluorescence; series mostly up to 76.8 µM; note: nearly all actives have a fitted effect of over 50% in size
Outline: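 Fluorescence intensity, read at 0, 8, 16, 24, 32 and 40 h of compound treatment, reflected dye binding to DNA of dead HEK293 cells; compounds (23 nL, DMSO) were added 5 h after plating cells with reagent.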

[8] = qHTS RealTime-Glo MT Cell Viability Assay in HepG2 cells - 40 hour (AID 1224870); settings: RealTime-Glo luminescence; series mostly up to 76.8 µM; note: nearly all actives have a fitted effect of over 50% in size; note: potency is the fitted concentration of half-maximal effect
Outline: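 HepG2 cells (600/well) mixed with RealTime-Glo MT reagent, settled 5 h at 37 C/5% CO2 before compound addition. Nonlytic NanoLuc luminescence from viable-cell prosubstrate reduction read repeatedly during 40 h treatment at 37 C.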

[9] = qHTS assay to identify small molecule agonists of the estrogen related receptor (ERR) signaling pathway from Tox21 library (AID 1224849; calls by dose curve; note: nearly all actives have a fitted effect of over 15% in size); settings: ERR reporter cell line, ONE-Glo luciferase, 18 h
Outline: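 Screening used an NTP-provided ERR luciferase cell line. Compounds in DMSO were added 6 h after seeding and left 18 h at 37 C before a 30 min ONE-Glo step and luminescence reading.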

[10] = qHTS assay to identify small molecule agonists of the hypoxia (HIF-1) signaling pathway (AID 1224846; active = well fitted activation curve with a large enough effect in the signal ratio in the repeat runs, not every such curve was filed as active; the % refers to the signal ratio); settings: HRE-bla ME-180 cells, beta-lactamase ratio, 17 h; series mostly up to 76.8 µM
Outline: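 A low-serum medium (0.5% dialyzed FBS) holding 2,000 HRE-bla ME-180 cells per well is preincubated for 5 hrs, dosed with compounds by pintool, and kept a further 17 hrs at 37C, 5% CO2 before CCF4-AM FRET detection of beta-lactamase.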
% is set by controls: 0 for no effect and ±100 for the full control effect.

Cc1cccc(C)c1NC1=NCCCS1
inactive: Potency [1] | Potency [2] | Potency [3] | Potency [4] | Potency [5] | Potency [6] | Potency [7] | Potency [8]

COc1ccccc1N1CCNCC1
inactive: Potency [1] | Potency [2] | Potency [3] | Potency [5] | Potency [6] | Potency [7] | Potency [8]

CC[N+]1(C)CCCC(OC(=O)C(O)(c2ccccc2)c2ccccc2)C1 (stereo not given)
inactive: Potency [1] | Potency [2] | Potency [3] | Potency [4] | activity change, positive = activation ([9]; at 42.5 µM (top of the series)) 6.13% | Potency [5] | Potency [6] | Potency [7] | Potency [8]

CCSCc1ccccc1OC(=O)NC
inactive: Potency [1] | Potency [2] | outcome [10] | Potency [5] | Potency [6] | Potency [7] | Potency [8]

CCOC(=O)c1cncn1C(C)c1ccccc1 (stereo not given)
inactive: Potency [1] | Potency [2] | Potency [3] | Potency [4] | Potency [5] | Potency [6] | Potency [7] | Potency [8]

O=S(=O)(Cl)Cl
inactive: Potency [1] | Potency [2] | outcome [10] | Potency [3] | Potency [5] | Potency [7] | Potency [8]

NP(N)(=O)NC(=O)c1ccc(F)cc1
inactive: Potency [1] | outcome [10] | Potency [3] | Potency [4] | Potency [5] | Potency [6] | Potency [7] | Potency [8]

CC(C)c1ccc(OP(=O)(Oc2ccc(C(C)C)cc2)Oc2ccc(C(C)C)cc2)cc1
inactive: Potency [1] | Potency [2] | outcome [10] | Potency [3] | Potency [5] | Potency [7] | Potency [8]

O=C1CC[C@@]2(O)[C@H]3Cc4ccc(O)c5c4[C@@]2(CCN3CC2CC2)[C@H]1O5
inactive: Potency [1] | Potency [2] | Potency [3] | Potency [5] | Potency [6] | Potency [7] | Potency [8]

O=C(O)C(O)C(O)C(=O)O (stereo not given)
inactive: Potency [1] | Potency [2] | Potency [3] | Potency [5] | Potency [6] | Potency [7] | Potency [8]

OC[P+](CO)(CO)CO
44.2 µM (active) and inactive: Potency [1]
inactive: Potency [2] | outcome [10] | Potency [3] | Potency [5] | Potency [6] | Potency [7] | Potency [8]

O=C(N/N=C/c1ccc([N+](=O)[O-])o1)c1cc([N+](=O)[O-])cc([N+](=O)[O-])c1O
inactive: Potency [1] | Potency [2] | outcome [10] | Potency [3] | Potency [5] | Potency [6] | Potency [7] | Potency [8]

CCCC[P+](CC)(CCCC)CCCC (tested in a mixture with another compound)
inactive: Potency [1] | Potency [2] | outcome [10] | Potency [3] | Potency [5] | Potency [7] | Potency [8]

CC(C)(C)CC(C)(C)c1ccc(O)cc1
38.9 µM (active) and inactive: Potency [1]
46.2 µM (active) and inactive: Potency [5]
inactive: Potency [6] | Potency [7]
49 µM (active) and inactive: Potency [8]
active: Potency [2] 89.8 µM | Potency [3] 4.5 µM and 39.1 µM

CCOP(=S)(S)OCC
inactive: Potency [1] | outcome [10] | Potency [3] | Potency [4] | activity change, positive = activation ([9]; at 92.4 µM (top of the series)) -3.44% | Potency [5] | Potency [6] | Potency [7] | Potency [8]

CCCN(CCOc1c(Cl)cc(Cl)cc1Cl)C(=O)n1ccnc1
inactive: Potency [1] | Potency [2] | outcome [10] | Potency [5] | Potency [7] | Potency [8]
active: Potency [4] 15.7 µM and 24.3 µM | Potency [6] 19.9 µM and 27.5 µM

Cc1ncc(C[n+]2csc(CCO)c2C)c(N)n1
inactive: Potency [1] | Potency [2] | Potency [3] | Potency [5] | Potency [6] | Potency [7] | Potency [8]

CN1C(=O)CN=C(c2ccccc2)c2cc([N+](=O)[O-])ccc21
inactive: Potency [1] | outcome [10] | Potency [3] | Potency [5] | Potency [6] | Potency [7] | Potency [8]

C[C@]12C=CC3=C4CCC(=O)C=C4CC[C@H]3[C@@H]1CC[C@@H]2O
inactive: Potency [1] | outcome [10] | Potency [5] | Potency [6] | Potency [7] | Potency [8]
active: Potency [3] 89.2 µM and 75.9 µM

CC(O)CN1CCN(CC(=O)[O-])CCN(CC(=O)[O-])CCN(CC(=O)[O-])CC1.[Gd+3] (stereo not given)
inactive: Potency [1] | outcome [10] | Potency [3] | Potency [5] | Potency [6] | Potency [7] | Potency [8]
